The structures appear in SMILES notation. The campaign covered roughly 50,000 compounds. About 350 (0.7%) were called active. The entries come from a sample that favours actives as a whole. Values without a mark were called inactive. Rule as the data show it: active = inhibition above about 60%; inactive = the rest.

As usually defined, the inhibition is the relative decrease from the control value, in per cent.

In the test the target is Dual specificity protein phosphatase 3 (Homo sapiens) (UniProt P51452). The experiment in a line: VHR1 phosphatase inhibitors, primary screen, biochemical, colorimetric, HTS (AID 1992). The note with it: recombinant VHR phosphatase, colorimetric substrate read-out; at 20 µM; active compounds read high.
Dual specificity protein phosphatase 3 (Homo sapiens), sequence (P51452 whole entry, looked up): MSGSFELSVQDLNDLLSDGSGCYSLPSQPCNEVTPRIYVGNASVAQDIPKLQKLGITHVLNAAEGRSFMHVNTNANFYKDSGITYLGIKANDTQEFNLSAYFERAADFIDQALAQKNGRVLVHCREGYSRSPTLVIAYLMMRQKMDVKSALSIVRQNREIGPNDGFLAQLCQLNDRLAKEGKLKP
As to `O=C(NN1CCOCC1)c1cccc(F)c1`, the inhibition was -10.6%.

Regarding `CC(C)(C)OC(=O)NC(Cc1c[nH]c2ccccc12)C(=O)N1CCOCC1` (stereo unspecified), the inhibition is 4.4%.

Regarding `CCOC(=O)COc1ccc(/C=N\n2nnnc2N)cc1OC`, the inhibition is -44.1%.

For the compound `C=C(C)COc1ccc2oc(-c3ccccc3)c(C(=O)O)c2c1`, the inhibition was -5.7%.

For `Cc1cccc(NC(=O)c2cc(-c3ccc(Br)cc3)nc3ccccc23)n1`, the inhibition is -30.2%.

In the case of `COc1ccc(C(=O)Nc2ccc3nn(-c4ccc(C)c(Cl)c4)nc3c2)cc1[N+](=O)[O-]`, the inhibition is -21.1%.

As for `CC(=O)Nc1ccc(S(=O)(=O)Nc2cccc(-c3nc4ccccc4[nH]3)c2)cc1`, the inhibition is -3%.

For the compound `COc1ccc(N2C(=O)C=CC2=O)c([N+](=O)[O-])c1`, the inhibition is 58.9% (active).

For `CCCOC(=O)c1ccc(N=Cc2ccc([N+](=O)[O-])cc2)cc1`, the inhibition was 3.4%.

As to `O=C(CN(c1cccc(Br)c1)S(=O)(=O)c1ccccc1)N1CCOCC1`, the inhibition was -30.2%.

On to `Cc1cc2c(cc1C)NC(CC(=O)Nc1ccccc1C(F)(F)F)C(=O)N2` (stereo unspecified), for which the inhibition is -0.3%.

Take `O=c1[nH]c(=S)n(-c2cccc(Cl)c2)c(O)c1/C=C1/C=CC=N1`: the inhibition is 87.4% (active).

As to `COc1ccc([N+](=O)[O-])cc1NC(=O)CCc1ccccc1`, the inhibition is -10.6%.

`Cc1ccc2c(N)c(C(=O)c3ccccc3)sc2n1`: the inhibition is -19.7%.

`COc1ccc(NC(=O)C2=C(C)NC(=O)NC2c2ccc(OC)cc2)cc1` (stereo unspecified): the inhibition was 24.2%.

Turning to `O=C1/C(=C/c2ccc(-c3ccc(Cl)cc3C(=O)O)o2)Sc2ccccc21`, the inhibition was 15.2%.

For the compound `CCOc1ccc(-c2cc(C(=O)Nc3ccncc3)c3ccccc3n2)cc1`, the inhibition was -20.9%.

On to `COc1ccc(N2C(=O)c3cccc4cccc(c34)C2=O)cc1OC`, for which the inhibition was 7.9%.

As to `O=C(O)CCC(=O)Nc1cc(Cl)cc(Cl)c1`, the inhibition was 11.1%.

As for `COc1cccc(OCCOc2cccc(/C=C3/SC(=S)N(Cc4ccccc4)C3=O)c2)c1`, the inhibition is 112% (active).

With `O=C(NCCN1CCOCC1)c1cc2nc(-c3ccc([N+](=O)[O-])cc3)cc(C(F)(F)F)n2n1`, the inhibition was -23.4%.

On to `CCCCOc1ccc(/C=C2/C=C(c3ccccc3)OC2=O)cc1`, for which the inhibition was 21.2%.

`Nc1nnc(SCC(=O)NCc2ccccc2)s1`: the inhibition was -7%.

For `CC1=NN(c2ccc(S(N)(=O)=O)cc2)C(=O)/C1=C\c1ccc(-c2ccc(Cl)c(C(=O)O)c2)o1`, the inhibition is -1.9%.

In the case of `O=C(Nc1c(Cl)cccc1Cl)c1ccc(Cl)c(Cl)c1`, the inhibition is -2%.

Turning to `Cc1ccc(/C=C2/C=C(c3ccccc3)OC2=O)o1`, the inhibition was 74.2% (active).

With `Cc1cc(/C=C2/NC(=S)NC2=O)c(C)n1-c1ccc(N2CCOCC2)cc1`, the inhibition is 61.6% (active).

With `O=C(CSc1nc2ccccc2c(=O)n1-c1ccccc1)Nc1ccccc1`, the inhibition was -19.9%.

As for `CCCCCOC(=O)CSc1nnc(-c2ccccc2Cl)o1`, the inhibition was -27.4%.

Turning to `C/C(=C\C(=O)c1ccc(Br)cc1)Nc1ccccc1F`, the inhibition is 4.7%.

On to `O=C(CSc1ccccc1C(=O)O)c1ccc(-c2ccccc2)cc1`, for which the inhibition was 2.1%.

Consider `O=C(O)c1cc(-c2ccc(C=C3C(=O)c4ccccc4C3=O)o2)ccc1O`, for which the inhibition is 9.3%.

On to `CCOC(=O)Cc1csc(NC(=O)COc2cc(C)ccc2C(C)(C)C)n1`, for which the inhibition was 5.7%.

For the compound `N#C/C(=C\c1cn(CC(=O)Nc2ccccc2)c2ccccc12)C(=O)Nc1ccc(F)cc1`, the inhibition is 23.2%.

Regarding `Cc1cc(OCC(=O)Nc2cccnc2)ccc1Cl`, the inhibition was -1.1%.

For the compound `CCOC(=O)c1c(NC(=O)Cc2ccc(Cl)cc2)sc(C(=O)Nc2cccc(OC)c2)c1C`, the inhibition is -1.7%.

As to `O=C(Nc1cc(C(F)(F)F)cc(C(F)(F)F)c1)c1ccco1`, the inhibition was -7.4%.

For `Cc1ccc(-c2cc(C(=O)N3CC(C)CC(C)C3)c3ccccc3n2)cc1C` (stereo unspecified), the inhibition was 30.2%.

Take `COc1ccc(C(=O)Nc2ccc3oc(-c4cc(Cl)c(OC)c(Cl)c4)nc3c2)cc1OC`: the inhibition was 45.4%.

In the case of `Cc1ccccc1NCC(=O)N/N=C\c1cc([N+](=O)[O-])cc(Br)c1O`, the inhibition is 31.8%.

As for `O=C(NCCCn1ccnc1)c1ccccc1[N+](=O)[O-]`, the inhibition was 5.9%.

`CCOC(=O)c1c(NC(=O)Cc2ccc(Cl)cc2)sc(C(=O)Nc2ccccc2OC)c1C`: the inhibition is 103% (active).

In the case of `C/C(=N\NC(=O)c1cccc(Cl)c1)c1ccccc1O`, the inhibition was -3.8%.

Regarding `CCOc1cc(/C=N/n2cnnc2)ccc1OCCOc1ccccc1C`, the inhibition is -20.4%.

As to `CC(=O)N1c2ccc3ccccc3c2C2C=CCC2C1c1ccc(F)cc1` (stereo unspecified), the inhibition was -6.5%.

Regarding `COc1ccc(OC)c(-n2c(O)c(C=Nc3cccc(C)c3)c(=O)[nH]c2=O)c1`, the inhibition was -17.5%.

These data come from PubChem BioAssay AID1992 (Sanford-Burnham Center for Chemical Genomics, 2009).
